HepG2 tox – kills HepG2 cells in TGF-b inhibitor counter-screen; HepG2 CAGA-GFP viability, ATP luminescence, 18 h; Potency, µM (doses to about 46.1 µM), for the others: at the highest dose activity change, negative = cytotoxicity, usual class: cytotoxic; 410,000 tested, 0.76% active; AID 588856
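HepG2 CAGA-GFP cells (1000/well, DMEM with 1% FBS) received compound, then TGF-beta at 500 pg/mL final, and were incubated 18 hours at 37 degrees C. Viability was read by CellTiter-Glo luminescence. Media-only wells were set as complete cell-killing and DMSO as no toxicity.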
HT1080 IDH1KD tx – toxicity to HT-1080 IDH1 knockdown cells (counter line); HT-1080 IDH1 knockdown viability, ATP luminescence, 48 h; 360,000 tested, 2% active; Potency, µM (doses to about 46.1 µM), without a hit: at the top dose activity, negative = toxicity, usual class: cytotoxic;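 note: 0% = DMSO wells and -100% = cell-free medium wells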
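IDH1KD HT-1080 cells, 750/well, RPMI + 5% FBS; compound pinned after 2 h settling; 48 h, 37 °C; CellTiter-Glo luminescence; % activity normalised to DMSO and no-cell wells; curves fitted, classed by r2 and efficacy.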
TGFb inhibitor – inhibitors of TGF-b signaling | Potency, µM (doses to about 46.1 µM), inactives show at the highest dose activity, negative = inhibition, most hits filed as inhibitors | HepG2 CAGA-GFP TGF-b/SMAD3 reporter, GFP fluorescence, 18 h; TGF-beta stimulated, 500 pg/mL final | AID 588855 | 410,000 tested, 1.2% active; note: % is set by controls: 0 for no effect and ±100 for the full control effect; nearly all actives have a fitted effect of over 65% in size
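Using HEPG2 CAGA-GFP reporter cells at 1000 cells/well, we pinned test compounds, stimulated with recombinant TGF-beta (500 pg/mL final) and measured total well GFP after 18 h.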
DT40 TDP1 CPT – growth inhibition of DT40 Tdp1-/-;hTDP1 cells with camptothecin (screen for TDP1 inhibitors); chicken DT40 Tdp1-/-;hTDP1 cells + 20 nM CPT, ATP luminescence, 48 h; Potency, µM (top dose mostly 46.2 µM), without a hit: at the top dose activity change, negative = growth inhibition, hits mostly inhibitors; 420,000 tested, 12% active; note: % is set by controls: 0 for no effect and ±100 for the full control effect; nearly all actives have a fitted effect of over 55% in size
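Chicken DT40 Tdp1-/- cells stably complemented with human TDP1 were seeded at 400 cells/well in medium containing 20 nM camptothecin, exposed to pin-transferred compounds, and grown at 37 °C for at least 48 hr. Viability was read as ATP luminescence.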
HT1080-NT tox – kills 2HG-producing HT-1080-NT fibrosarcoma cells; HT-1080-NT fibrosarcoma viability, CellTiter-Glo ATP luminescence, 48 h; AID 686970; Potency, µM (doses to about 46.1 µM), without a hit: at the top dose activity, negative = less viability, hits mostly cytotoxic; 360,000 tested, 1.6% active;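 note: NT is the 2HG producing partner of a matched IDH1 knockdown line; 0% = DMSO-treated cells and -100% = media-only wells without cells; nearly all actives have a fitted effect of over 55% in size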
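Viability of the 2HG-overproducing fibrosarcoma line after 48 hours of compound exposure at 37 degrees C was determined by luminescence with CellTiter-Glo, and concentration-effect curves were then fitted and categorized.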
DT40 TDP1 no CPT – qHTS for Inhibitors of human tyrosyl-DNA phosphodiesterase 1 (TDP1): qHTS in cells in absence of CPT. DT40 Tdp1-/- hTDP1 cells, no CPT, ATP luminescence, 48 h. Potency, µM (highest dose often 46.2 µM), for inactives: at the highest dose activity change, negative = growth inhibition, actives largely listed as inhibitors. 420,000 tested, 15% active; note: % is set by controls: 0 for no effect and ±100 for the full control effect; nearly all actives have a fitted effect of over 55% in size
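Stably hTDP1-transfected Tdp1-null chicken DT40 cells were treated with library compounds minus camptothecin and grown for at least 48 hr at 37 °C, after which cellular ATP was quantified by luminescence.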
Starred values were filed as active, the others as inactive; ? = inconclusive; . = no result shown. Hits are enriched below; roughly 17% of the tested compounds scored in any of these assays. Calls come from the whole dose curve; as a rule, active = well fitted curve in the direction sought with a large enough effect; inconclusive = small, poorly fitted or top-dose-only effect, or another doubt; inactive = no such curve, though single readings can be large; an effect the other way counts as inactive or inconclusive. Potency is the fitted concentration of half-maximal effect.

SMILES	HepG2 tox	HT1080 IDH1KD tx	TGFb inhibitor	DT40 TDP1 CPT	HT1080-NT tox	DT40 TDP1 no CPT
COc1ccc(CNC(=O)C2CCN(S(=O)(=O)Cc3ccccc3)CC2)cc1	4.1%	.	9.3%	?	.	-5.7%
Cc1cccc(-n2c(C)n[nH]c2=S)c1C	-3.4%	1.6%	-6.1%	-0.6%	9.0%	-5.7%
CCOC(=O)[C@@]12C[C@@H]1/C(=N/O)c1ccccc1O2	.	.	.	2.0%	.	-13.5%
CSc1ccc(/C=N/N2CCN(Cc3ccccc3)CC2)cc1	3.2%	0.6%	1.9%	-26.8%	19.8%	-21.6%
COc1ccc(N(CC(=O)Nc2cccc(C(C)=O)c2)S(=O)(=O)c2ccccc2)c(OC)c1	-1.2%	.	6.9%	7.31µM*	.	6.51µM*
O=C(O)CC1CCC1CC(=O)O (stereo not drawn)	1.3%	5.2%	0.4%	5.7%	-2.1%	-1.5%
CCN(c1ccccc1)S(=O)(=O)c1ccc(OC)c(NC(=O)c2ccc(=O)[nH]c2)c1	-2.9%	-4.4%	2.7%	27.2%	-3.3%	-22.4%
Cc1nc(C(F)(F)F)ccc1C(=O)N1CCC1(C)C(=O)NS(=O)(=O)c1ccc(C#N)cc1 (stereo not drawn)	27.6%	?	19.9%	-20.2%	19.5%	-2.7%
CC(Oc1ccc(Br)cc1Br)C(=O)Nc1cccnc1Cl (stereo not drawn)	-3.3%	-6.7%	4.0%	0.7%	-15.8%	-3.0%
CC(=O)n1cc(N(C(=O)CCl)c2ccc([N+](=O)[O-])cc2)c2ccccc21	10µM*	?	?	2.31µM*	23.1µM*	2.59µM*
O=C(O)c1ccc(CN2C(=O)c3cccc4c([N+](=O)[O-])ccc(c34)C2=O)cc1	-7.7%	?	59.1%	14.6µM*	?	16.4µM*
CCC[n+]1c(/C=C/c2c(OC)cc(OC)cc2OC)ccc2ccccc21	-36.7%	.	48.9%	0.112µM*	.	0.0891µM*
CCOc1ccc2[nH]c(C)cc(=O)c2c1	-12.9%	-0.6%	0.1%	?	6.5%	-26.1%
CCCCCCC1/C(=N\NC(=O)c2ccccc2)CCC1C(=O)OC (stereo not drawn)	-1.0%	11.0%	2.6%	?	-1.1%	0.4%
CC(C)c1ccc(/C=N/NC(=O)C2CCCC2)cc1	0.8%	0.3%	3.2%	?	7.0%	?
CCOc1ccc(C2CC(=O)c3c([nH]c(C(=O)OC4CCC(C)CC4)c3C)C2)cc1 (stereo not drawn)	-16.2%	.	-1.4%	-9.8%	.	-8.7%
CC1CCCN(c2ncnc3c2nc2n3CCCCC2)C1 (stereo not drawn)	5.7%	.	-8.8%	-24.2%	.	?
Cc1cccc(NC(=O)c2cc(N3CCOCC3)nc3ccccc23)c1	-5.2%	0.0%	-17.6%	11.6µM*	-0.7%	?
Cn1c(C(=O)N2CCN(c3ccc([N+](=O)[O-])cc3)CC2)cc2c(=O)[nH]c3ccccc3c21	-2.9%	-9.0%	0.2%	?	-18.7%	11.6µM*
O=S(=O)(c1ccc(N2CCN(Cc3ccccc3)CC2)nc1)N1CCCC1	-19.8%	-3.5%	-22.3%	16.4µM*	-11.5%	?
CCOc1ccc(N(C)S(=O)(=O)c2ccc(C)c(C(=O)N3CCN(Cc4ccc5c(c4)OCO5)CC3)c2)cc1	-11.2%	-14.2%	-14.5%	?	-4.7%	?
CC(=C/C(=O)O)/C=C/c1ccco1	-2.7%	?	-4.5%	6.51µM*	?	7.31µM*
O=S(=O)(c1ccc(N2CC=C(c3ccccc3)CC2)nc1)N1CCCC1	-5.6%	?	-15.7%	16.4µM*	?	18.4µM*
CSc1cccc(NC(=O)CCCn2c(=O)c3cccn3c3cccnc32)c1	-9.7%	16.5%	-27.9%	?	-2.8%	20.6µM*
COc1ccc(Cl)cc1NC(=O)CSc1nccn1-c1ccc(Cl)cc1	2.8%	.	21.9%	?	.	-29.4%
SMILES	HepG2 tox	HT1080 IDH1KD tx	TGFb inhibitor	DT40 TDP1 CPT	HT1080-NT tox	DT40 TDP1 no CPT
CSCCC(C(=O)Nc1c(C)cccc1C)n1c(-c2cc(C)cs2)nc2ccccc21 (stereo not drawn)	.	-1.2%	.	?	-0.4%	?
Cc1cc(-c2ccc(C)c(S(=O)(=O)N3CCC(C)CC3)c2)on1	-46.5%	.	?	?	.	?
Cn1cc(C(=O)N2CCN(c3cccc(C(F)(F)F)c3)CC2)c2c3ccccc3n(C)c2c1=O	-106.3%	.	?	23.1µM*	.	16.4µM*
CC1CCCCC1NC(=O)COC(=O)c1ccc(N(C)C)cc1 (stereo not drawn)	-21.0%	-0.8%	13.8%	?	9.1%	12.6µM*
CCOC(=O)c1ccc(S(=O)(=O)N2CCN(C/C=C/c3ccccc3)CC2)cc1	-0.4%	-1.5%	-6.1%	?	-5.0%	13µM*
COc1ccc(NC(=O)CCCn2c(=O)c3cccn3c3ccccc32)c(OC)c1	-18.2%	.	-22.7%	13µM*	.	10.3µM*
Fc1ccc(NC(=S)Nc2cccnc2)cc1Cl	3.7%	2.0%	-11.8%	?	2.8%	23.1µM*
Cc1ccc(/C=C/C(=O)Nc2cccc(S(=O)(=O)N3CCOCC3)c2)o1	-6.4%	-3.1%	0.0%	23.1µM*	-20.0%	?
CC(=O)ON=C1C=CC(=C(C#N)c2ccccc2)C=C1	-52.2%	5.8µM*	?	2.31µM*	7.31µM*	3.26µM*
Cc1ccc(NC(=S)N(C)Cc2cn(C)c3ccccc23)cc1	-2.5%	?	5.2%	16.4µM*	-18.2%	?
O=C(CCc1ccccc1)NNC(=O)Nc1cccc(Cl)c1	3.1%	-1.2%	-1.2%	-20.2%	-11.1%	0.5%
Cc1ccc(NC(=O)c2cc(-c3ccccc3)nn2-c2ccccc2)cc1	0.2%	0.4%	-6.0%	?	1.9%	20.6µM*
COc1cccc(CN(C)C(=O)c2cccc(NC(=O)CC3SC(N4CCCCC4)=NC3=O)c2)c1OC (stereo not drawn)	-28.3%	-6.2%	-17.6%	?	0.6%	18.4µM*

Screens from PubChem BioAssay.
